Columns and labels:
Assay in all cases: PBM binding z-score (relative to random genomic background probes); higher = stronger binding; sequences stand for … in GC…GCGATTGACAGCGTAGAATGAAGG
[1] = system: FXR:RXRa (NR concentration 270 nM, RXRa partner concentration 90 nM)
Outline: (§1)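 Scanned fluorescence from custom Agilent 4×180K protein-binding microarrays was regression-normalized. Binding z-scores use random background probes as reference. Ligand-free nuclear receptor dimers were incubated on the arrays for 1 h and detected with antibodies against each partner (one per run).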

[2] = system: LXRa:RXRa (NR concentration 270 nM, RXRa partner concentration 90 nM)
Outline: as §1

[3] = system: LXRa homodimer (NR concentration 270 nM)
Outline: as §1

[4] = system: LXRb:RXRa (NR concentration 270 nM, RXRa partner concentration 90 nM)
Outline: as §1

[5] = system: LXRb homodimer (NR concentration 270 nM)
Outline: as §1

[6] = system: PPARa:RXRa (NR concentration 270 nM, RXRa partner concentration 90 nM)
Outline: as §1

[7] = system: PPARg:RXRa (NR concentration 180 nM, RXRa partner concentration 90 nM)
Outline: as §1

[8] = system: PPARg:RXRa 270nM:90nM, anti-RXR (NR concentration 270 nM, RXRa partner concentration 90 nM)
Outline: as §1

[9] = system: PPARg:RXRa 30nM:10nM, anti-RXR (NR concentration 30 nM, RXRa partner concentration 10 nM)
Outline: as §1

[10] = system: PPARg:RXRa 90nM:30nM, anti-RXR (NR concentration 90 nM, RXRa partner concentration 30 nM)
Outline: as §1

[11] = system: PPARg:RXRa DBDmut IVT, anti-RXR (DBD mutation: RXRa K156A/R161A, NR concentration 270 nM, RXRa partner concentration 90 nM)
Outline: as §1

[12] = system: PPARg:RXRa IVT, anti-PPARg (NR concentration 270 nM, RXRa partner concentration 90 nM)
Outline: as §1

[13] = system: PPARg DBDmut:RXRa IVT, anti-PPARg (DBD mutation: PPARg1 K132A/R137A, NR concentration 270 nM, RXRa partner concentration 90 nM)
Outline: as §1

[14] = system: PPARg DBDmut IVT, anti-PPARg (DBD mutation: PPARg1 K132A/R137A, NR concentration 270 nM)
Outline: as §1

[15] = system: PPARg homodimer (NR concentration 180 nM)
Outline: as §1

[16] = system: PXR:RXRa (NR concentration 270 nM, RXRa partner concentration 90 nM)
Outline: as §1

[17] = system: PXR homodimer (NR concentration 270 nM)
Outline: as §1

[18] = system: RARa:RXR (NR concentration 270 nM, RXRa partner concentration 90 nM)
Outline: as §1

[19] = system: RARa homodimer (NR concentration 270 nM)
Outline: as §1

[20] = system: RARb:RXRa (NR concentration 270 nM, RXRa partner concentration 90 nM)
Outline: as §1

| Sequence | PBM binding z-score [1] | PBM binding z-score [2] | PBM binding z-score [3] | PBM binding z-score [4] | PBM binding z-score [5] | PBM binding z-score [6] | PBM binding z-score [7] | PBM binding z-score [8] | PBM binding z-score [9] | PBM binding z-score [10] | PBM binding z-score [11] | PBM binding z-score [12] | PBM binding z-score [13] | PBM binding z-score [14] | PBM binding z-score [15] | PBM binding z-score [16] | PBM binding z-score [17] | PBM binding z-score [18] | PBM binding z-score [19] | PBM binding z-score [20] |
| --- | --- | --- | --- | --- | --- | --- | --- | --- | --- | --- | --- | --- | --- | --- | --- | --- | --- | --- | --- | --- |
| TCTTATAGGTAAATGCTAGGTGAAAGTCCGATCT | 1.33 | 1.6 | 0.477 | 1.11 | 0.669 | 1.27 | 0.531 | 2.5 | 3.79 | 3.41 | 3.93 | 2.62 | 1.31 | 1.13 | 1.1 | 0.946 | 0.588 | 1.4 | 1.65 | 0.769 |
| GCTGCTAGGTCACGTTGGTCAGCTAACGGGTACG | 3.59 | 2.38 | 0.0398 | 1.73 | -0.378 | 3.5 | 3.91 | 3.87 | 1.1 | 2.79 | 5.22 | 4.99 | 0.1 | -0.257 | 1.72 | 1.74 | -0.356 | 2.81 | -0.306 | 4.18 |
| CCGACTGGGGCAGAAAGGTCACCATACCATCCGG | 3.52 | 3.99 | 1.97 | 3.56 | -0.936 | 4.65 | 4.35 | 5.18 | 3.05 | 4.59 | 1.91 | 3.29 | -0.398 | -0.64 | 4.46 | 5.07 | 0.611 | 6.06 | 2.92 | 4.39 |
| GCTAGTTGGGCAGTAAAAGGTCACACACCGGTCG | 3.19 | 4.3 | 4.34 | 3.64 | 0.418 | 4.28 | 2.12 | 3.8 | 1.65 | 3.19 | 0.484 | 2.09 | -0.128 | -0.41 | 4.82 | 5.1 | 1.13 | 6.26 | 2.32 | 4.16 |
| CGTCCAAGGTCAATGCTAGGTCAGCGAAAGCATT | 6.63 | 5.79 | 2.77 | 4.08 | 1.43 | 5.16 | 4.44 | 4.73 | 1.24 | 3.25 | 3.48 | 4.11 | 0.86 | 0.428 | 7.14 | 4.98 | 1.31 | 6.26 | 1.36 | 5.17 |
| TCCTATAGGTAAAAGGTGAAAGTCGGTGTGGTAA | 2.04 | 1.54 | -0.461 | 1.82 | -0.544 | 4.65 | 7.68 | 7.41 | 7.38 | 8.23 | 3.53 | 3.95 | 0.0451 | 0.327 | 1.1 | 1.66 | 0.259 | 2.87 | 0.703 | 1.85 |
| CCTATTCGTTGACCATAAGGGCAACCGAAGCTCG | 0.737 | 0.584 | 0.874 | 0.578 | 1.19 | 0.766 | 0.4 | 0.418 | 0.115 | 0.223 | 0.434 | 0.637 | 0.0621 | 0.266 | 1.7 | 0.841 | 0.82 | 1.41 | 1.43 | 1.82 |
| TCTCGGAGGATACGAAAGGTCAGAGCTCGACATC | 2.69 | 4.17 | 2.95 | 3.22 | -0.148 | 3.68 | 1.75 | 3.37 | 2.63 | 3.04 | 1.32 | 1.03 | -1.04 | -0.436 | 2.71 | 3.67 | 0.308 | 4.51 | 0.99 | 3.69 |
| CCTAGCAGGCCAATCTTGGTCACTCAAGGCTTGA | -0.234 | -0.221 | -0.7 | -0.577 | -0.715 | -0.114 | -0.277 | -0.609 | -0.894 | -0.992 | 1.37 | 0.831 | -0.756 | -1.03 | -0.618 | -0.565 | -0.712 | -0.332 | -1.07 | 0.275 |
| GCAGACAGGTGAAACGGAGGTAACTCAGGGTGGC | -0.223 | 0.247 | -0.497 | -0.0336 | -0.922 | 0.977 | 0.646 | 0.393 | -0.282 | 0.0488 | 1.09 | 0.463 | -0.413 | -1.08 | -0.308 | 0.0496 | -0.337 | 0.668 | -0.627 | 0.729 |
| TAGCCTAGGTCATTCAGGGGCCATTATAGAAAGC | 4.21 | 4.32 | 1.34 | 3.81 | 1.44 | 3.96 | 2.32 | 2.45 | 0.349 | 1.57 | 1.86 | 3.06 | 0.753 | 0.98 | 2.02 | 3.3 | 0.128 | 3.79 | 0.894 | 3.98 |
| CGTCCAAGGTCAGAGAGGTCAGCGAATGCCGAGT | 6.38 | 5.44 | 3.27 | 4.32 | 0.249 | 5.09 | 4 | 4.67 | 0.981 | 3.07 | 3.1 | 3.68 | -0.551 | -0.132 | 3.56 | 6.27 | 10.9 | 6.31 | 2.51 | 5.22 |
| TCTAGCAGGCCAGAGGGTCAATCAAGAGGTACGG | 1.44 | 1.33 | -0.494 | 1.43 | -1.31 | 2.66 | 1.61 | 3.01 | 2.27 | 2.91 | 0.793 | 0.929 | -2.08 | -0.99 | 1.31 | 1.76 | -0.442 | 2.63 | -0.831 | 2.25 |

Reference: the supplement of paper PMC6555819
